Results reported in PMC7862700, “An all-to-all approach to the identification of sequence-specific readers for epigenetic DNA modifications on cytosine”.

Columns and labels:
Test in all cases: DAPPL (digital affinity profiling via proximity ligation, sequencing); 10 mM Tris-HCl pH 7.5, 50 mM NaCl, 1 mM DTT, 4% glycerol, room temperature, 30 min; GST-TFs on glutathione beads, 16-mer random dsDNA library, 0.1% formaldehyde crosslink after washing; high values mean tight binding
[1] = target: T1, FEV (Homo sapiens, UniProt Q99581 1-238); conditions: protein: recombinant; tags: N-terminal GST; dsDNA, one strand shown
T1 sequence: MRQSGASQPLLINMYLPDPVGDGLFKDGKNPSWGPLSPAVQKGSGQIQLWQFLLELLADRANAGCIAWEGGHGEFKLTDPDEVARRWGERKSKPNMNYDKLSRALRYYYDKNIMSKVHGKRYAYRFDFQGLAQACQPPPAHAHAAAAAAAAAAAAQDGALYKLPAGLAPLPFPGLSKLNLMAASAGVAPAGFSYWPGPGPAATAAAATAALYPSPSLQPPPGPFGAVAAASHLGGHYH
Outline: (§1)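 Pools of DNA-barcoded human transcription factors, expressed in yeast as GST fusions on glutathione beads and combined with a tag-only sample, were incubated with 200 nmole of a 16-mer random double-stranded DNA library. Incubation took 30 min at room temperature in Tris/NaCl/DTT/glycerol buffer and was followed by washing, 0.1% formaldehyde crosslinking, proximity ligation (BsaI/T4 ligase, 1 h, 37 °C), PCR amplification and sequencing on an Illumina NextSeq500. Binding signal is the ratio of a hexamer's read frequency for a factor to its frequency for the tag-only sample.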

[2] = target: ETV5 (Homo sapiens, UniProt P41161 1-510); conditions: protein: recombinant; tags: N-terminal GST; dsDNA, one strand shown
Chain of ETV5 (P41161 whole entry): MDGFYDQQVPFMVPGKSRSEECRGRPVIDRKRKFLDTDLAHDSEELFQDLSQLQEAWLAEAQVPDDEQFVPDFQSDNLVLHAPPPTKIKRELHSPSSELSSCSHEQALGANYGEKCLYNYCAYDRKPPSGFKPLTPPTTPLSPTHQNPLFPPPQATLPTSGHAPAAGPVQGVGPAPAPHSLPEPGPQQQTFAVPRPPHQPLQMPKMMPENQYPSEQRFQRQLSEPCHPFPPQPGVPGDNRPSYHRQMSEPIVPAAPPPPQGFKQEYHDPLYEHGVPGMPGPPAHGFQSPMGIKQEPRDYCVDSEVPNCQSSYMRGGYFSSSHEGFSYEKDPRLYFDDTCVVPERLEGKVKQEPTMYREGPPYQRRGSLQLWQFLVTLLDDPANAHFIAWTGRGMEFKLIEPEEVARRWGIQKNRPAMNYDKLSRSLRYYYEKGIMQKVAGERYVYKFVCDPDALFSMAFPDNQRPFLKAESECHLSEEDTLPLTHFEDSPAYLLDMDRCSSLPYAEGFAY
Outline: as §1

[3] = target: HSF1 (Homo sapiens, UniProt Q00613 1-529); conditions: protein: recombinant; tags: N-terminal GST; chain copies: 3; dsDNA, one strand shown
Chain of HSF1 (Q00613 whole entry): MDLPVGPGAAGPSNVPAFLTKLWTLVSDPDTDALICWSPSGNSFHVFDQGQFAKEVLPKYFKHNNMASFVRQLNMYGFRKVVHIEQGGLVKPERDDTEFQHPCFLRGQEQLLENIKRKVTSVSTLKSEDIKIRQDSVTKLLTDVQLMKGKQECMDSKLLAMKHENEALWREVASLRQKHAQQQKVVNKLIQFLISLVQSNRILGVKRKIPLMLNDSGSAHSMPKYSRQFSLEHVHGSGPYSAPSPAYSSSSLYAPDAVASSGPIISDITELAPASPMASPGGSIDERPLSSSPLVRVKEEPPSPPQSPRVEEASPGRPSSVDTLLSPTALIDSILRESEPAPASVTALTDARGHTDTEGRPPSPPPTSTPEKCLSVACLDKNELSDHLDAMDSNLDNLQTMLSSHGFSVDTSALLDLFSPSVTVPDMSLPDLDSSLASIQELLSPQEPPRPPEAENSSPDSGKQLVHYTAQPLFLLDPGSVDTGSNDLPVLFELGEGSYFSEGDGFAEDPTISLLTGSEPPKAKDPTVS
Outline: as §1

[4] = target: T2, SPIC (Homo sapiens, UniProt Q8N5J4 1-248); conditions: protein: recombinant; tags: N-terminal GST; dsDNA, one strand shown
T2 sequence: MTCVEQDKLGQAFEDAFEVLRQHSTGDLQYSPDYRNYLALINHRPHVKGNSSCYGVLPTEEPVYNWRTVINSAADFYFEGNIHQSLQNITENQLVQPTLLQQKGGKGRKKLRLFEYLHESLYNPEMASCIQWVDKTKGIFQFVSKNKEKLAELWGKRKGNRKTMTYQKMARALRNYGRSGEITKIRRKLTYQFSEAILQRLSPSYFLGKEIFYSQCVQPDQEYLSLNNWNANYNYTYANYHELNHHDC
Outline: as §1

[5] = target: ELF4 (Homo sapiens, UniProt Q99607 1-663); conditions: protein: recombinant; tags: N-terminal GST; dsDNA, one strand shown
Chain of ELF4 (Q99607 whole entry): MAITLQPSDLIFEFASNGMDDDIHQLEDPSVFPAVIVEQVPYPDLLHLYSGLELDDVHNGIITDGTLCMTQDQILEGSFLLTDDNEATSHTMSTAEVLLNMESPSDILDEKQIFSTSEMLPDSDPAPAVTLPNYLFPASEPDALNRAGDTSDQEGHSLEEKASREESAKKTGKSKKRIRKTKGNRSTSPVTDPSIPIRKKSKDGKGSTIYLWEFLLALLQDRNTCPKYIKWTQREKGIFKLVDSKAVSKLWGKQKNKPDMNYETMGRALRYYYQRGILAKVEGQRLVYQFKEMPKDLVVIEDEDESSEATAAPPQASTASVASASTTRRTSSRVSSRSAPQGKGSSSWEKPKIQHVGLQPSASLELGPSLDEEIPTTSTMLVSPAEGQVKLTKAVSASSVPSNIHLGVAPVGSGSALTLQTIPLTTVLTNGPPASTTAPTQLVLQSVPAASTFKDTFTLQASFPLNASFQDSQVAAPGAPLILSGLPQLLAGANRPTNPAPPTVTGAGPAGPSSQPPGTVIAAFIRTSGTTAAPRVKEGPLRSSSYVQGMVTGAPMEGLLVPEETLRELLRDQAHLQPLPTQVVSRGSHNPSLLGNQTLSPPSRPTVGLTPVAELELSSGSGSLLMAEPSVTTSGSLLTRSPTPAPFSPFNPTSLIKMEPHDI
Outline: as §1

[6] = target: T3, ELK4 (Homo sapiens, UniProt P28324-2 1-405); conditions: protein: recombinant; tags: N-terminal GST; dsDNA, one strand shown
T3 sequence: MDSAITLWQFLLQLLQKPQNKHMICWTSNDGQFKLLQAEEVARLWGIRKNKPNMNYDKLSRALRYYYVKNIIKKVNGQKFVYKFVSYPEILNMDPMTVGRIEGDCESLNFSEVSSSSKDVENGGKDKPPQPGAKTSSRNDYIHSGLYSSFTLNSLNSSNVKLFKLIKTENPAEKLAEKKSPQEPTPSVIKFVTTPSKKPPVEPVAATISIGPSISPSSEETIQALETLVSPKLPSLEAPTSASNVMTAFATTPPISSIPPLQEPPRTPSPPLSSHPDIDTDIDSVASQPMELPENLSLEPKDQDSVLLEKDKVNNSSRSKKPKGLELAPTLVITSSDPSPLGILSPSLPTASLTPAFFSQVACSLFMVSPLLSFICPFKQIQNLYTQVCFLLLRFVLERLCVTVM
Outline: as §1

[7] = target: T4, ETV2 (Homo sapiens, UniProt O00321 1-342); conditions: protein: recombinant; tags: N-terminal GST; dsDNA, one strand shown
T4 sequence: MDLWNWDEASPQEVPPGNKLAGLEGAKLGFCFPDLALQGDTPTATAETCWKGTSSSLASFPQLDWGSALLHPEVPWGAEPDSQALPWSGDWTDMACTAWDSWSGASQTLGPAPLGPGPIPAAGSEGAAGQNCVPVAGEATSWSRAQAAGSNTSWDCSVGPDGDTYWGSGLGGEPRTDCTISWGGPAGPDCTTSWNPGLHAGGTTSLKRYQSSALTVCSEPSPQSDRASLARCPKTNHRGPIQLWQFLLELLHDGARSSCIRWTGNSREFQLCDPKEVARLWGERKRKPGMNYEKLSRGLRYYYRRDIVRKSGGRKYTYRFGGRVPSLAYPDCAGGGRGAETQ
Outline: as §1

[8] = target: T5, ELF3 (Homo sapiens, UniProt P78545 1-371); conditions: protein: recombinant; tags: N-terminal GST; dsDNA, one strand shown
T5 sequence: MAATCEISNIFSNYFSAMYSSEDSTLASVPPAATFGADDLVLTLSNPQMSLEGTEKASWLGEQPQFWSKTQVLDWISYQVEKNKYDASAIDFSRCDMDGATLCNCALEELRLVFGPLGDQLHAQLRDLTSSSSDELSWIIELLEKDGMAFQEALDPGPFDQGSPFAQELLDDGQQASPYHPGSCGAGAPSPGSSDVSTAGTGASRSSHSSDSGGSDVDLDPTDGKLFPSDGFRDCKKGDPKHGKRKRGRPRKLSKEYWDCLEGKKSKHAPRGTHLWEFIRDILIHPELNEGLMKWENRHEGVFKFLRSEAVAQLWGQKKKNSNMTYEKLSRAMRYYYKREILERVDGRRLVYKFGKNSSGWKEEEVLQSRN
Outline: as §1

[9] = target: CRX (Homo sapiens, UniProt O43186 1-299); conditions: protein: recombinant; tags: N-terminal GST; dsDNA, one strand shown
Chain of CRX (O43186 whole entry): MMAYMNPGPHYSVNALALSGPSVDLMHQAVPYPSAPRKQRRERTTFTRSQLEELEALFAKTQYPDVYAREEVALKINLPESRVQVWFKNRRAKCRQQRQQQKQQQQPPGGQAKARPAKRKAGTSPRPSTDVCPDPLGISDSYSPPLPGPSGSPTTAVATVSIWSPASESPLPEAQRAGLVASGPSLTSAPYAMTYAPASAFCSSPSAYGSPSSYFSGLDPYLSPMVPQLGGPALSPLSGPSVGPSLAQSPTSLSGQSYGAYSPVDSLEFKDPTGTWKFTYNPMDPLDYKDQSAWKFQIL
Outline: as §1

[10] = target: ETV1 (Homo sapiens, UniProt P50549 1-477); conditions: protein: recombinant; tags: N-terminal GST; dsDNA, one strand shown
Chain of ETV1 (P50549 whole entry): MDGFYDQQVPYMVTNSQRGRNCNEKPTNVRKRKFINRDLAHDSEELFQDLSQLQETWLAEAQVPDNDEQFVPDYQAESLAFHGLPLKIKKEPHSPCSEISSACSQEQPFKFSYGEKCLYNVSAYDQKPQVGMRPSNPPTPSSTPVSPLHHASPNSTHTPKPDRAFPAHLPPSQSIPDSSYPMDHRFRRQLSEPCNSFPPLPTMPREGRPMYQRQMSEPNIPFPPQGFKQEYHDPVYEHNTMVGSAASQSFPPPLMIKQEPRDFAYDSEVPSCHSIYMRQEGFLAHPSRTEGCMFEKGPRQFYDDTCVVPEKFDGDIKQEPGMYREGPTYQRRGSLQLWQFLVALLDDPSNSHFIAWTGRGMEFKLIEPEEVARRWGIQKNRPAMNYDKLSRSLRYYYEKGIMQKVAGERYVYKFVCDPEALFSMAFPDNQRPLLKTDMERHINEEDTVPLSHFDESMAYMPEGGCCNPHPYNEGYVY
Outline: as §1

TGCTCG
binding signal [1]: 1.23 fold enrichment (6-mer frequency, TF over GST control)
binding signal [2]: 1.31 fold enrichment (6-mer frequency, TF over GST control)
binding signal [3]: 1.56 fold enrichment (6-mer frequency, TF over GST control)
binding signal [4]: 1.33 fold enrichment (6-mer frequency, TF over GST control)
binding signal [5]: 1.24 fold enrichment (6-mer frequency, TF over GST control)
binding signal [6]: 1.26 fold enrichment (6-mer frequency, TF over GST control)
binding signal [7]: 1.21 fold enrichment (6-mer frequency, TF over GST control)
binding signal [8]: 1.28 fold enrichment (6-mer frequency, TF over GST control)
binding signal [9]: 1.17 fold enrichment (6-mer frequency, TF over GST control)
binding signal [10]: 1.28 fold enrichment (6-mer frequency, TF over GST control)
